From PubChem BioAssay (NCI)
This is part of a sample that, as a whole, favours compounds with a hit. Of some 79,000 tested, about 15% had one in any assay. Values without a mark were called inactive. The source made the active and inactive calls. Cut-off read from the data, not from the text of the source: active = growth inhibition above about 70%; inactive = the rest.

Columns and labels:
[1] = NCI Yeast Anticancer Drug Screen. Data for the rad50 strain (AID 155);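 note: 0% = growth of vehicle-only cultures of the same strain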; conditions: S. cerevisiae rad50 strain growth inhibition; at 50.0 µM; active compounds read high
In short: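 Growth of the mutant yeast was measured after compound exposure and referenced to vehicle-treated cultures.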

[2] = NCI Yeast Anticancer Drug Screen. Data for the mec2-1 strain (AID 157); conditions: S. cerevisiae mec2-1 strain, at 50.0 µM, active compounds read high
In short: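 mec2-1 yeast strain, carrying an alteration in DNA damage repair or cell cycle control, was exposed to compounds; growth inhibition was measured relative to vehicle-treated controls.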

[3] = NCI Yeast Anticancer Drug Screen. Data for the sgs1 mgt1 strain (AID 161);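 note: 0% = growth of cultures given vehicle only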; conditions: S. cerevisiae sgs1 mgt1 strain, at 50.0 µM, active compounds read high
In short: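 This yeast growth screen uses a strain with defined DNA-repair lesions; compound-treated growth is compared with vehicle-treated growth.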

[4] = NCI Yeast Anticancer Drug Screen. Data for the cln2 rad14 strain (AID 165);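 note: 0% = growth equal to vehicle treated cultures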; conditions: S. cerevisiae cln2 rad14 strain, at 50.0 µM, active compounds read high
In short: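 Yeast carrying cln2 and rad14 alterations (cell cycle control and DNA damage repair) were exposed to compounds. Growth inhibition was measured against vehicle-treated controls.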

[5] = NCI Yeast Anticancer Drug Screen. Data for the bub3 strain (AID 167); conditions: S. cerevisiae bub3 mutant strain, at 50.0 µM, active compounds read high
In short: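 Whole-cell yeast assay. The mutant strain was incubated with compounds, and growth inhibition was determined by comparison with vehicle-treated cells.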

[6] = NCI Yeast Anticancer Drug Screen. Data for the mlh1 rad18 strain (AID 175); conditions: S. cerevisiae mlh1 rad18 strain growth inhibition; at 50.0 µM; active compounds read high
In short: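 Growth inhibition of the yeast strain was measured after compound exposure and expressed relative to vehicle-treated controls. The strain carries defined defects in DNA damage repair.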

## CCN(c1ccccc1)P(I)(c1ccccc1)(c1ccccc1)c1ccccc1
[1]
  growth inhibition: 98.7% (active)
[2]
  growth inhibition: 99.5% (active)
[3]
  growth inhibition: 99.3% (active)
[4]
  growth inhibition: 98.6% (active)
[5]
  growth inhibition: 98.2% (active)
[6]
  growth inhibition: 99% (active)

## CCCCC(CC)COP(=S)(S)OCC(CC)CCCC.[Sn] (stereo not given)
[1]
  growth inhibition: -7.7%
[2]
  growth inhibition: -10.4%
[3]
  growth inhibition: -6.5%
[4]
  growth inhibition: -46.9%
[5]
  growth inhibition: 13.8%
[6]
  growth inhibition: -7.7%

## CC(C)(C)N1OC1c1cccc(Cl)c1 (stereo not given)
[1]
  growth inhibition: 29.6%
[2]
  growth inhibition: 29.4%
[3]
  growth inhibition: 10.8%
[4]
  growth inhibition: 11.9%
[5]
  growth inhibition: -2.85%
[6]
  growth inhibition: 36.5%

## Oc1ccccc1C1NCCc2[nH]cnc21 (stereo not given)
[1]
  growth inhibition: 39%
[2]
  growth inhibition: 11.3%
[3]
  growth inhibition: 14.4%
[4]
  growth inhibition: 30.8%
[5]
  growth inhibition: 4.15%
[6]
  growth inhibition: 7.9%

## COC1OOC(OC)c2ccccc2-c2ccccc21 (stereo not given)
[1]
  growth inhibition: -15.3%
[2]
  growth inhibition: -9.7%
[3]
  growth inhibition: 4.1%
[4]
  growth inhibition: -14.1%
[5]
  growth inhibition: 15.5%
[6]
  growth inhibition: 4.15%

## O=c1ccc(=O)[nH][nH]1.[Mn]
[1]
  growth inhibition: 2.05%
[2]
  growth inhibition: 4.5%
[3]
  growth inhibition: -13.6%
[4]
  growth inhibition: 17.1%
[5]
  growth inhibition: 7.2%
[6]
  growth inhibition: -1.7%

## O=C1CCCN1CC#CCN1C[C@@H]2C3CCC(C3)[C@@H]2C1
[1]
  growth inhibition: -2.8%
[2]
  growth inhibition: -8.5%
[3]
  growth inhibition: 6.25%
[4]
  growth inhibition: 29.4%
[5]
  growth inhibition: 17%
[6]
  growth inhibition: 27.6%

## O=C1NC(=O)C(C(=O)C(=O)Nc2cccc(C(F)(F)F)c2)C(=O)N1
[1]
  growth inhibition: -17.7%
[2]
  growth inhibition: 0.1%
[3]
  growth inhibition: -44.7%
[4]
  growth inhibition: -1.75%
[5]
  growth inhibition: -31%
[6]
  growth inhibition: -40.9%

## COc1cc2c(cc1OC)[C@@H]1C(=O)c3ccc4c(c3O[C@@H]1CO2)C[C@H](C(C)C)O4
[1]
  growth inhibition: -11.2%
[2]
  growth inhibition: -40.2%
[3]
  growth inhibition: -1.45%
[4]
  growth inhibition: -9.25%
[5]
  growth inhibition: -33.6%
[6]
  growth inhibition: 7.2%

## COC(=O)CP(=O)(OC)OC
[1]
  growth inhibition: 5.3%
[2]
  growth inhibition: -24.1%
[3]
  growth inhibition: 1.8%
[4]
  growth inhibition: -3.15%
[5]
  growth inhibition: 1%
[6]
  growth inhibition: 7.2%

## CC(=O)Cc1c[nH]c2ccccc12
[1]
  growth inhibition: -25.2%
[2]
  growth inhibition: -41.3%
[3]
  growth inhibition: -9.35%
[4]
  growth inhibition: -1.5%
[5]
  growth inhibition: -28.2%
[6]
  growth inhibition: -25.2%

## C[C@]12CCc3nonc3C1CC[C@@H]1C2CC[C@@]2(C)C1CC[C@@H]2O (stereo not given in full)
[1]
  growth inhibition: 3.65%
[2]
  growth inhibition: -0.65%
[3]
  growth inhibition: -0.4%
[4]
  growth inhibition: -53.1%
[5]
  growth inhibition: -7.55%
[6]
  growth inhibition: -2.1%

## O=C(Nc1ccc(S(=O)(=O)F)cc1)c1ccc2ccccc2c1O
[1]
  growth inhibition: 9.85%
[2]
  growth inhibition: 31.8%
[3]
  growth inhibition: 32.5%
[4]
  growth inhibition: 2.15%
[5]
  growth inhibition: 27.9%
[6]
  growth inhibition: 25.4%

## Cc1ccc(-n2c(=O)[nH]c3ccccc3c2=O)cc1[N+](=O)[O-]
[1]
  growth inhibition: 12.9%
[2]
  growth inhibition: 12.3%
[3]
  growth inhibition: 33%
[4]
  growth inhibition: 23.2%
[5]
  growth inhibition: 35.4%
[6]
  growth inhibition: 26.6%

## CC(C)OP(=O)(OC(C)C)C(=O)Nc1ccc(Cl)cc1
[1]
  growth inhibition: -24.9%
[2]
  growth inhibition: 16.1%
[3]
  growth inhibition: 5.85%
[4]
  growth inhibition: -29.9%
[5]
  growth inhibition: 16.5%
[6]
  growth inhibition: -8%

## CCC1(CCC(C)C)C(=O)NC(=NCCCC(N)C(=O)O)NC1=O (stereo not given)
[1]
  growth inhibition: 11.1%
[2]
  growth inhibition: -0.35%
[3]
  growth inhibition: 7.6%
[4]
  growth inhibition: 30.3%
[5]
  growth inhibition: 3.25%
[6]
  growth inhibition: 13.1%

## CC(C)CCON=O
[1]
  growth inhibition: -11.3%
[2]
  growth inhibition: -9.4%
[3]
  growth inhibition: -28.2%
[4]
  growth inhibition: -9.05%
[5]
  growth inhibition: -13.1%
[6]
  growth inhibition: -35.6%

## CCN=C=NCCCN(C)C
[1]
  growth inhibition: -18.8%
[2]
  growth inhibition: -8.8%
[3]
  growth inhibition: -23.1%
[4]
  growth inhibition: 0.25%
[5]
  growth inhibition: -41.2%
[6]
  growth inhibition: -6.35%

## COc1cc(OC)c(SC)cc1CC(C)N (stereo not given)
[1]
  growth inhibition: -19.2%
[2]
  growth inhibition: -0.95%
[3]
  growth inhibition: -3.2%
[4]
  growth inhibition: -16.1%
[5]
  growth inhibition: 21.3%
[6]
  growth inhibition: -3.05%

## C/C=C/C(=O)[O-].N.N.N.N.N.[Co+3].[O-][Cl+3]([O-])([O-])[O-]
[1]
  growth inhibition: -10.4%
[2]
  growth inhibition: -5.85%
[3]
  growth inhibition: -7.6%
[4]
  growth inhibition: 9.35%
[5]
  growth inhibition: -12.8%
[6]
  growth inhibition: -36.1%

## CC(=O)[CH-]C(C)=O.CC(=O)[CH-]C(C)=O.CC(=O)[CH-]C(C)=O.[Cl-].[Hf+4]
[1]
  growth inhibition: 3.85%
[2]
  growth inhibition: -1.25%
[3]
  growth inhibition: -16.6%
[4]
  growth inhibition: 21.4%
[5]
  growth inhibition: -9.75%
[6]
  growth inhibition: -6.35%

## CCC(=O)[O][Sn]([CH3])([CH3])[O][Sn]([CH3])([CH3])[O]C(=O)CC
[1]
  growth inhibition: -2.55%
[2]
  growth inhibition: 18.1%
[3]
  growth inhibition: -28.8%
[4]
  growth inhibition: 11.8%
[5]
  growth inhibition: -16.9%
[6]
  growth inhibition: 3.25%

## CCNc1ccc([N+](=O)[O-])cc1[N+](=O)[O-]
[1]
  growth inhibition: 11.3%
[2]
  growth inhibition: 16.9%
[3]
  growth inhibition: 7.45%
[4]
  growth inhibition: 4.5%
[5]
  growth inhibition: -6.4%
[6]
  growth inhibition: 5.9%

## NS(=O)(=O)c1cc(N(CCCl)CCCl)c([N+](=O)[O-])cc1[N+](=O)[O-]
[1]
  growth inhibition: -72.8%
[2]
  growth inhibition: -36.8%
[3]
  growth inhibition: -12.5%
[4]
  growth inhibition: 2.1%
[5]
  growth inhibition: -16.1%
[6]
  growth inhibition: -34.5%

## C[Si](C)(C)CS(=O)[O-].[C-]#[O+].[C-]#[O+].[Fe+6].[c-]1[c-][c-][cH-][c-]1
[1]
  growth inhibition: 0.1%
[2]
  growth inhibition: 8.8%
[3]
  growth inhibition: 20.7%
[4]
  growth inhibition: -12.2%
[5]
  growth inhibition: -3.85%
[6]
  growth inhibition: 6.65%

## O=C(NCC(O)CO)c1ccc(N(CCCl)CCCl)c([N+](=O)[O-])c1[N+](=O)[O-] (stereo not given)
[1]
  growth inhibition: 17.1%
[2]
  growth inhibition: 4.7%
[3]
  growth inhibition: 16.3%
[4]
  growth inhibition: 8.1%
[5]
  growth inhibition: 12.7%
[6]
  growth inhibition: 17.1%

## CCCCOCCOP(=O)(OCCOCCCC)OCCOCCCC
[1]
  growth inhibition: 7.85%
[2]
  growth inhibition: -15.2%
[3]
  growth inhibition: 2%
[4]
  growth inhibition: -14.8%
[5]
  growth inhibition: -39%
[6]
  growth inhibition: -28.4%

## CC1=CC(=Nc2ccc(N(CCCl)CCCl)cc2)C=C(C)C1=O
[1]
  growth inhibition: 3.2%
[2]
  growth inhibition: -16.6%
[3]
  growth inhibition: 12.2%
[4]
  growth inhibition: 13.8%
[5]
  growth inhibition: 8.15%
[6]
  growth inhibition: 37.1%

## O=C(Cc1ccccc1)OCC1CCCO1 (stereo not given)
[1]
  growth inhibition: 18.2%
[2]
  growth inhibition: -6.6%
[3]
  growth inhibition: -3.45%
[4]
  growth inhibition: -25.7%
[5]
  growth inhibition: -17.8%
[6]
  growth inhibition: 10.5%

## CC(C)/C=C/C1(C(C)C)C(=O)NC(=O)NC1=O
[1]
  growth inhibition: 19.5%
[2]
  growth inhibition: 9.5%
[3]
  growth inhibition: -4.85%
[4]
  growth inhibition: 14.1%
[5]
  growth inhibition: 3.9%
[6]
  growth inhibition: 3.1%

## COc1cc(O)c([N+](=O)[O-])cc1[N+](=O)[O-]
[1]
  growth inhibition: -6.4%
[2]
  growth inhibition: 0.35%
[3]
  growth inhibition: -2.9%
[4]
  growth inhibition: 0%
[5]
  growth inhibition: 18.9%
[6]
  growth inhibition: 5.05%

## c1cc2c(cc1[C@@H]1OC[C@@H]3[C@H]1CO[C@H]3c1ccc3c(c1)OCO3)OCO2
[1]
  growth inhibition: 14.1%
[2]
  growth inhibition: 12.8%
[3]
  growth inhibition: 47.2%
[4]
  growth inhibition: 12.2%
[5]
  growth inhibition: 65.5%
[6]
  growth inhibition: 6.15%

## CC(C)C1C=Cc2ccccc21 (stereo not given)
[1]
  growth inhibition: 13.8%
[2]
  growth inhibition: 1.85%
[3]
  growth inhibition: 4.45%
[4]
  growth inhibition: -13.1%
[5]
  growth inhibition: -3.55%
[6]
  growth inhibition: 28.8%

## CC(C)(C)C(=O)CP(=O)(O)O (tested in a mixture with another compound)
[1]
  growth inhibition: 24.1%
[2]
  growth inhibition: -4.45%
[3]
  growth inhibition: 1.5%
[4]
  growth inhibition: 14.7%
[5]
  growth inhibition: 10.2%
[6]
  growth inhibition: 15.3%

## O=[N+]([O-])c1cc(S(=O)(=O)O)cc([N+](=O)[O-])c1Cl
[1]
  growth inhibition: 8.35%
[2]
  growth inhibition: 7%
[3]
  growth inhibition: 2.85%
[4]
  growth inhibition: 50.5%
[5]
  growth inhibition: -17%
[6]
  growth inhibition: 24.8%

## CC(C)(N)Cc1ccc(N)cc1
[1]
  growth inhibition: 15.2%
[2]
  growth inhibition: -1.55%
[3]
  growth inhibition: 7.15%
[4]
  growth inhibition: 18.4%
[5]
  growth inhibition: 2.5%
[6]
  growth inhibition: 24.4%

## [N-]=[N+]=[N-]
[1]
  growth inhibition: 6.75%
[2]
  growth inhibition: 5.75%
[3]
  growth inhibition: 15%
[4]
  growth inhibition: -3.05%
[5]
  growth inhibition: 18%
[6]
  growth inhibition: -13.7%

## COc1cc2c(cc1O)CCN[C@H]2C
[1]
  growth inhibition: -1.3%
[2]
  growth inhibition: -25.8%
[3]
  growth inhibition: -0.95%
[4]
  growth inhibition: -4.1%
[5]
  growth inhibition: 3.55%
[6]
  growth inhibition: -1.45%

## O=Cc1ccccc1O.[Nd]
[1]
  growth inhibition: -0.65%
[2]
  growth inhibition: -33.6%
[3]
  growth inhibition: 17.2%
[4]
  growth inhibition: 6.65%
[5]
  growth inhibition: 3.9%
[6]
  growth inhibition: 6.6%

## CC(=O)C(=[N+]=[N-])C(=O)N(C)CCC#N
[1]
  growth inhibition: -7.3%
[2]
  growth inhibition: 6.25%
[3]
  growth inhibition: 11.2%
[4]
  growth inhibition: 13.7%
[5]
  growth inhibition: 7.25%
[6]
  growth inhibition: 20.9%
